From PubChem
Compounds with a hit are over-represented: about 17% of the library has one in this group of screens.
TDP1 cell noCPT = qHTS for Inhibitors of human tyrosyl-DNA phosphodiesterase 1 (TDP1): qHTS in cells in absence of CPT; DT40 Tdp1-/- hTDP1 cells, no CPT, ATP luminescence, 48 h; Potency, µM (titrated, usually from 46.2 µM), for inactives: top-dose activity change, negative = growth inhibition, most hits filed as inhibitors; 15% of 420,000 active; AID 686978, 2013; note: % is set by controls: 0 for no effect and ±100 for the full control effect; nearly all actives have a fitted effect of over 55% in size
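DT40 Tdp1-/-;hTDP1 cells, no CPT (DMSO vehicle only), 400 cells/well; compounds pin-transferred; ≥48 hr, 37 °C; CellTiter-Glo 30 min RT dark, luminescence read.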
TGFb SMAD3 inh = blocks TGF-b signaling; HepG2 CAGA-GFP TGF-b/SMAD3 reporter, GFP fluorescence, 18 h; TGF-beta stimulated, 500 pg/mL final; Potency, µM (top dose mostly 46.1 µM), for the others: at the top dose activity, negative = inhibition, actives largely listed as inhibitors; 1.2% of 410,000 active; AID 588855; note: % is set by controls: 0 for no effect and ±100 for the full control effect; nearly all actives have a fitted effect of over 65% in size
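Per well, imaged GFP fluorescence of HEPG2 CAGA-GFP cells gives the signal; cells get compound, then TGF-beta (500 pg/mL final), 18 h at 37 degrees C; %Activity versus -TGF-beta and +DMSO controls.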
HepG2 tox = kills HepG2 cells in TGF-b inhibitor counter-screen; HepG2 CAGA-GFP viability, ATP luminescence, 18 h; Potency, µM (titrated, usually from 46.1 µM), for inactives: top-dose activity change, negative = cytotoxicity, usual class: cytotoxic; 0.76% of 410,000 active
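CellTiter-Glo luminescence gave cytotoxicity after 18 hours at 37 degrees C. The cells were HepG2 CAGA-GFP in 1% FBS DMEM, stimulated with 500 pg/mL TGF-beta after compound addition. %Activity was normalised to no-cell wells (complete cell-killing) and DMSO (no toxicity), and curves were fitted and classified.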
TDP1 cell CPT = DT40-hTDP1 cell growth loss with CPT; chicken DT40 Tdp1-/-;hTDP1 cells + 20 nM CPT, ATP luminescence, 48 h; Potency, µM (titrated, usually from 46.2 µM), without a hit: top-dose activity change, negative = growth inhibition, most hits filed as inhibitors; 12% of 420,000 active; note: % is set by controls: 0 for no effect and ±100 for the full control effect; nearly all actives have a fitted effect of over 55% in size
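Cell growth measured by CellTiter-Glo luminescence after a minimum 48 h, 37 C compound exposure with 20 nM CPT in Tdp1-knockout DT40 cells stably expressing hTDP1, seeded 400/well; qHTS titration format.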
HT1080-NT tox = kills 2HG-producing HT-1080-NT fibrosarcoma cells; HT-1080-NT fibrosarcoma viability, CellTiter-Glo ATP luminescence, 48 h; Potency, µM (top dose mostly 46.1 µM), without a hit: top-dose activity, negative = less viability, hits mostly cytotoxic; 1.6% of 360,000 active;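 note: NT is the 2HG producing partner of a matched IDH1 knockdown line; 0% = DMSO-treated cells and -100% = media-only wells without cells; nearly all actives have a fitted effect of over 55% in size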
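Luminescent CellTiter-Glo readout after 48 hours of compound exposure at 37 degrees C defined viability of HT-1080-NT cells. Activity was normalized to DMSO wells and cell-free media wells; concentration-response curves were fitted and assigned curve classes.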
HT1080 IDH1KD tx = kills HT-1080 cells with IDH1 knockdown. 2% of 360,000 active. Potency, µM (highest dose often 46.1 µM), inactives show at the top dose activity, negative = toxicity, actives largely listed as cytotoxic. HT-1080 IDH1 knockdown viability, ATP luminescence, 48 h;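 note: 0% = DMSO wells and -100% = cell-free medium wells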
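After a 2 h attachment period, IDH1KD HT-1080 cells took pin-transferred compound for 48 h at 37 °C; ATP-based luminescence after 10 min room-temperature reagent incubation reported viability.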
* hit, by the source's call; ? = inconclusive; nt = not tested or not shown; ! = repeats disagree; [ ] = remark or other dose. Calls come from the whole dose curve; as a rule, active = well fitted curve in the direction sought with a large enough effect; inconclusive = small, poorly fitted or top-dose-only effect, or another doubt; inactive = no such curve, though single readings can be large; an effect the other way counts as inactive or inconclusive. Potency is the fitted concentration of half-maximal effect.

SMILES	TDP1 cell noCPT	TGFb SMAD3 inh	HepG2 tox	TDP1 cell CPT	HT1080-NT tox	HT1080 IDH1KD tx
CCOCCC(=O)Nc1ccc2c(c1)c(=O)n(C)n2CC=C(C)C	2.91µM*	-17.6%	-50.9%	5.17µM*	?	?
O=C1c2ccccc2C(=Cc2cccnc2)c2ccccc21	?	-20.0%	-20.4%	-4.7%	2.2%	2.3%
NC1=NC2CS(=O)(=O)CC2S1 (configuration not stated)	-23.0%	-2.2%	-3.1%	-27.3%	-0.6%	0.3%
CCOC(=O)c1c[nH]c2ccc([N+](=O)[O-])cc12	?	0.0%	-5.9%	-19.3%	-5.8%	?
Cc1ccc(Cc2c(C)nc3nc(SCC(=O)NCc4ccco4)nn3c2C)cc1	4.61µM*	-10.6%	-0.9%	3.26µM*	?	2.59µM*
COc1ccc(OC)c(CCNC(=O)CS(=O)(=O)Cc2nc(-c3ccc(C)cc3)oc2C)c1	?	6.8%	-4.9%	?	1.7%	3.7%
CC(=O)c1c(C)[nH]c(C(=O)OCC(=O)Nc2cc(S(=O)(=O)N3CCCC3)ccc2Cl)c1C	23.1µM*	?	-28.3%	?	3.2%	-2.7%
Cc1ccc(-c2ccc(CCC(=O)O)n2NC(=O)c2ccc([N+](=O)[O-])cc2)cc1	-2.3%	-1.7%	-1.1%	8.0%	-26.2%	2.9%
COc1ccc(Cn2c(CCC(=O)Nc3ccc(C)cc3)nc3cccnc32)cc1	14.6µM*	-3.5%	-4.5%	?	-3.3%	-10.9%
O=C(C1CCCN(c2ncnc3c2nc2n3CCCCC2)C1)N1CCN(c2cccc(Cl)c2)CC1 (configuration not stated)	18.4µM*	11.2µM*	-38.1%	23.1µM*	?	?
COc1cc(OC)c(/C=C/c2ccc3ccccc3[n+]2C)c(OC)c1	0.1µM*	6.5%	-17.9%	0.1µM*	nt	nt
COc1ccc(C2C(C#N)=C(C)NC3=C2C(=O)CC(C)(C)C3)cc1 (configuration not stated)	-14.4%	2.9%	7.9%	-28.6%	3.5%	8.4%
COc1ccc(Cl)cc1Nc1cc(C)nc2nc(-c3ccccc3C)nn12	-5.4%	-2.0%	-1.3%	5.7%	nt	nt
CCCCc1nnc(SCc2cc(=O)c3cc(F)ccc3[nH]2)n1C	?	-0.9%	-0.3%	?	nt	nt
COc1ccc(Cc2[nH]n3c(=O)cc(C(C)C)nc3c2-c2ccccc2)cc1	7.31µM*	?	11.2µM*	18.4µM*	?	?
NS(=O)(=O)c1ccc(NC(=O)COC(=O)CNC(=O)C23CC4CC(CC(C4)C2)C3)cc1	35.5%	12.4%	5.3%	?	-8.4%	-1.0%
CCN(CC(=O)Nc1c(F)cccc1F)C(=O)c1ccc2c(c1)OCCO2	1.8%	10.1%	-1.5%	8.9%	-4.0%	-4.2%
CC(C)(C)OC(=O)N1CCCC(C(=O)Nc2ccc(C(=O)NCc3ccccc3)cc2)C1 (configuration not stated)	?	17.5%	1.0%	?	6.0%	8.0%
COC(=O)C1=C(C)N(Cc2ccccc2)C(=NCCCCO)N[C@H]1CCc1ccccc1	16.4µM*	?	-34.0%	?	-8.9%	-4.6%
COc1cc(/C=C(/C#N)c2ccc(F)cc2)ccc1Oc1ccc([N+](=O)[O-])cn1	3.66µM*	-14.9%	-0.3%	2.91µM*	1.2%	?
CN1CCN(S(=O)(=O)c2ccc(NC(=O)c3ccc(F)cc3Cl)cc2)CC1	-1.1%	13.8%	1.8%	-1.7%	-1.1%	-7.4%
CCSc1ncc(Cl)c(C(=O)Nc2nc3ccc(OC)cc3s2)n1	-21.4%	34.1%	-1.8%	-21.6%	nt	nt
CCC(C(=O)N1CCN(c2ccccc2)CC1)n1c(C)c2cnn(-c3ccccc3)c(=O)c2c1C (configuration not stated)	?	?	-14.1%	?	nt	nt
Cc1cc(Cl)ccc1C(=O)C1CCCN(C(=O)c2cccc(N3CCCC3=O)c2)C1 (configuration not stated)	?	0.0%	-5.6%	16.4µM*	-7.2%	-1.3%
CCOc1ccc(-c2nc(CN(Cc3ccccc3)C[C@@H]3CCC(=O)N3)c(C)o2)cc1	20.6µM*	?	-30.4%	?	?	?
SMILES	TDP1 cell noCPT	TGFb SMAD3 inh	HepG2 tox	TDP1 cell CPT	HT1080-NT tox	HT1080 IDH1KD tx
CC(C)c1ccc(NS(=O)(=O)c2cc(Br)cc3c2N(C(=O)C2CC2)CC3)cc1	4.61µM*	-2.6%	3.5%	8.2µM*	nt	nt
COc1ccc(N2CCN(C(=O)CSc3ncnc4scc(-c5ccc(C)cc5)c34)CC2)cc1	16.4µM*	0.0%	-15.8%	?	-13.7%	-17.1%
O=c1c(N2CCN(c3cccc(C(F)(F)F)c3)CC2)csc2ccccc12	25.9µM*	?	-92.8%	20.6µM*	nt	nt
COc1ccc(NC(=O)c2ccc(S(=O)(=O)N3CCOCC3)o2)cc1	-3.1%	-3.7%	-9.4%	-4.3%	4.5%	0.9%
O=C1CC[C@@H](CN(Cc2ccccc2)Cc2cn[nH]c2-c2cc3ccccc3o2)N1	16.4µM*	15.6%	1.8%	25.9µM*	?	?
CCOC(=O)c1c(NC(=O)CSc2nc(C)cc(C)c2C#N)sc(C(C)=O)c1C	7.31µM*	?	6.1%	9.2µM*	?	-15.9%
CCOc1ccc2nc(NC(=O)c3nc(SC(C)C)ncc3Cl)sc2c1	8.2µM*	-2.7%	-4.5%	9.2µM*	nt	nt
C/C=C1\NC(=O)[C@H]2CSSCC/C=C/[C@H](CC(=O)N[C@H](C(C)C)C(=O)N2)OC(=O)C(C(C)C)NC1=O (some centres not stated)	0.0013µM*	nt	nt	0.0015µM*	nt	nt
Cc1cc(Br)c(NC(=O)CN2CCCC2)c(Br)c1	-10.4%	-24.6%	-13.8%	-0.8%	1.0%	14.5%
Cc1ccc(OCC(=O)OC(C)CN2CCCCC2)cc1 (configuration not stated)	1.3%	-15.1%	5.4%	-6.0%	5.8%	-0.2%
Cc1ccc(C(=O)NCCNc2ccc([N+](=O)[O-])cc2C(F)(F)F)cc1	18.4µM*	-6.2%	-0.1%	18.4µM*	-28.0%	?
CCCn1c2ccccc2c2cnn(CC(=O)NCCc3cc(OC)ccc3OC)c(=O)c21	16.4µM*	?	-24.6%	?	nt	nt
